Measured values: PubChem BioAssay AID1159580 (chemical genetic matrix, 2015)
About 2,000 (36%) of roughly 5,500 compounds were called active. Another 18% or so got no clear call; they are omitted. No stated cut-off is given here; in the data, active means normalized growth mostly below about 0.91 (no sharp cut-off); inconclusive means no clear call, values can overlap the other calls; inactive means mostly above about 0.92. Some of the results follow.

Assay: chemical genetic growth profiling, strain panel (AID 1159580);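 further: tested at 20 µM; growth read once vehicle control cultures reached saturation at 30 °C; 1 = growth at the plate median or of vehicle wells; lower values mean less growth of the strain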
Conditions: growth OD

Measured: normalized growth

CCC[C@H](N[C@@H](C)C(=O)N1[C@H](C(=O)O)C[C@@H]2CCCC[C@@H]21)C(=O)OCC
inactive: S. cerevisiae deletion strains, locus YJR075W, strain HOC1, hits give low values 1.02 | S. cerevisiae deletion strains, locus YKL009W, strain mrt4, hits give low values 1.02 | S. cerevisiae deletion strains, locus YKL068W, hits give low values 1.03 | S. cerevisiae deletion strains, locus YKL085W, strain MDH1 (second series), hits give low values 1.01 | S. cerevisiae deletion strains, locus YKL085W, strain MDH1, hits give low values 1.01 | S. cerevisiae deletion strains, locus YKL160W, strain elf1, hits give low values 1.02 | S. cerevisiae deletion strains, locus YKL190W, strain CNB1, hits give low values 1.02 | S. cerevisiae deletion strains, locus YKR001C, strain vps1, hits give low values 1.03 | S. cerevisiae deletion strains, locus YKR026C, strain gcn3, hits give low values 1.02 | S. cerevisiae deletion strains, locus YKR091W, strain srl3, hits give low values 1.02 | S. cerevisiae deletion strains, locus YLL001W, strain dnm1, hits give low values 1.02 | S. cerevisiae deletion strains, locus YLL026W, hits give low values 1.01 | S. cerevisiae deletion strains, locus YLL041C, strain sdh2, hits give low values 1.01 | S. cerevisiae deletion strains, locus YLR027C, strain aat2, hits give low values 1.01 | S. cerevisiae deletion strains, locus YLR039C, strain RIC1, hits give low values 1.03 | S. cerevisiae deletion strains, locus YLR058C, strain SHM2, hits give low values 1.01 | S. cerevisiae deletion strains, locus YLR102C, strain apc9, hits give low values 1.02 | S. cerevisiae deletion strains, locus YLR113W, strain HOG1, hits give low values 0.988 | S. cerevisiae deletion strains, locus YLR221C, strain rsa3, hits give low values 1.01 | S. cerevisiae deletion strains, locus YLR258W, strain gsy2, hits give low values 1.02 | S. cerevisiae deletion strains, locus YLR262C, strain YPT6 (second series), hits give low values 1.03 | S. cerevisiae deletion strains, locus YLR262C, strain YPT6, hits give low values 1.04 | S. cerevisiae deletion strains, locus YLR268W, strain sec22, hits give low values 1.02 | S. cerevisiae deletion strains, locus YLR320W, strain mms22, hits give low values 1.01 | S. cerevisiae deletion strains, locus YLR330W, strain CHS5, hits give low values 1.01 | S. cerevisiae deletion strains, locus YLR342W, strain FKS1 (second series), hits give low values 1.02 | S. cerevisiae deletion strains, locus YLR342W, strain FKS1, hits give low values 1.03 | S. cerevisiae deletion strains, locus YLR357W, strain rsc2, hits give low values 0.998 | S. cerevisiae deletion strains, locus YLR370C, strain arc18, hits give low values 1.01 | S. cerevisiae deletion strains, locus YLR371W, strain rom2, hits give low values 1.01 | S. cerevisiae deletion strains, locus YLR384C, strain iki3, hits give low values 1.01 | S. cerevisiae deletion strains, locus YLR418C, strain cdc73, hits give low values 1.01 | S. cerevisiae deletion strains, locus YML016C, strain PPZ1, hits give low values 1.01 | S. cerevisiae deletion strains, locus YML032C, strain rad52, hits give low values 1.02 | S. cerevisiae deletion strains, locus YML120C, strain ndi1, hits give low values 1.02 | S. cerevisiae deletion strains, locus YML124C, strain tub3, hits give low values 1.02 | S. cerevisiae deletion strains, locus YMR058W, strain fet3, hits give low values 1.02 | S. cerevisiae deletion strains, locus YMR078C, strain ctf18, hits give low values 1.03 | S. cerevisiae deletion strains, locus YMR125W, strain sto1, hits give low values 0.994 | S. cerevisiae deletion strains, locus YMR129W, hits give low values 1.02 | S. cerevisiae deletion strains, locus YMR205C, strain PFK2, hits give low values 1.02 | S. cerevisiae deletion strains, locus YMR223W, strain ubp8, hits give low values 1.03 | S. cerevisiae deletion strains, locus YMR231W, strain pep5, hits give low values 1.02 | S. cerevisiae deletion strains, locus YMR263W, strain SAP30, hits give low values 1.01 | S. cerevisiae deletion strains, locus YMR307W, strain GAS1, hits give low values 0.976 | S. cerevisiae deletion strains, locus YNL067W, strain RPL9B, hits give low values 1.01 | S. cerevisiae deletion strains, locus YNL071W, strain lat1, hits give low values 1.01 | S. cerevisiae deletion strains, locus YNL128W, strain TEP1, hits give low values 1.01 | S. cerevisiae deletion strains, locus YNL153C, strain GIM3, hits give low values 1 | S. cerevisiae deletion strains, locus YNL183C, strain NPR1, hits give low values 0.963 | S. cerevisiae deletion strains, locus YNL209W, strain ssb2, hits give low values 1.01 | S. cerevisiae deletion strains, locus YNL233W, strain BNI4, hits give low values 0.996 | S. cerevisiae deletion strains, locus YNL248C, strain rpa49, hits give low values 1.01 | S. cerevisiae deletion strains, locus YNL250W, strain rad50, hits give low values 1.02 | S. cerevisiae deletion strains, locus YNL271C, strain bni1, hits give low values 1.02 | S. cerevisiae deletion strains, locus YNL298W, strain CLA4, hits give low values 1.01 | S. cerevisiae deletion strains, locus YNL307C, strain MCK1, hits give low values 1.03 | S. cerevisiae deletion strains, locus YNL322C, strain KRE1 (second series), hits give low values 1.02 | S. cerevisiae deletion strains, locus YNL322C, strain KRE1, hits give low values 1.01 | S. cerevisiae deletion strains, locus YNR049C, strain mso1, hits give low values 1.02 | S. cerevisiae deletion strains, locus YNR052C, strain pop2, hits give low values 1.02 | S. cerevisiae deletion strains, locus YOL006C, strain TOP1, hits give low values 1.04 | S. cerevisiae deletion strains, locus YOL012C, strain htz1 0.981 | S. cerevisiae deletion strains, locus YOL147C, strain pex11, hits give low values 1.02 | S. cerevisiae deletion strains, locus YOR001W, strain rrp6, hits give low values 1.03 | S. cerevisiae deletion strains, locus YOR061W, strain CKA2, hits give low values 1.01 | S. cerevisiae deletion strains, locus YOR069W, strain VPS5, hits give low values 1 | S. cerevisiae deletion strains, locus YOR070C, strain gyp1, hits give low values 1.02 | S. cerevisiae deletion strains, locus YOR080W, strain dia2, hits give low values 1.03 | S. cerevisiae deletion strains, locus YOR083W, strain WHI5, hits give low values 1.02 | S. cerevisiae deletion strains, locus YOR106W, strain vam3, hits give low values 1.04 | S. cerevisiae deletion strains, locus YOR136W, strain idh2, hits give low values 1.02 | S. cerevisiae deletion strains, locus YOR144C, strain elg1, hits give low values 1.02 | S. cerevisiae deletion strains, locus YOR184W, strain ser1, hits give low values 1.03 | S. cerevisiae deletion strains, locus YOR231W, strain MKK1, hits give low values 0.999 | S. cerevisiae deletion strains, locus YOR265W, strain rbl2, hits give low values 1.01 | S. cerevisiae deletion strains, locus YOR270C, strain vph1, hits give low values 1.05 | S. cerevisiae deletion strains, locus YOR290C, strain snf2, hits give low values 1 | S. cerevisiae deletion strains, locus YOR316C, strain cot1, hits give low values 1.02 | S. cerevisiae deletion strains, locus YPL051W, strain arl3, hits give low values 1.02 | S. cerevisiae deletion strains, locus YPL055C, strain LGE1, hits give low values 1.01 | S. cerevisiae deletion strains, locus YPL078C, strain atp4, hits give low values 1.03 | S. cerevisiae deletion strains, locus YPL106C, strain sse1, hits give low values 1.02 | S. cerevisiae deletion strains, locus YPL240C, strain hsp82, hits give low values 1.02 | S. cerevisiae deletion strains, locus YPL241C, strain CIN2, hits give low values 1.03 | S. cerevisiae deletion strains, locus YPL256C, strain CLN2, hits give low values 1 | S. cerevisiae deletion strains, locus YPR119W, strain clb2, hits give low values 1.03 | S. cerevisiae deletion strains, locus YPR141C, strain kar3, hits give low values 1.02 | S. cerevisiae deletion strains, locus YPR163C, strain tif3, hits give low values 1.02 | S. cerevisiae deletion strains, locus YPR167C, strain met16, hits give low values 1.01 | S. cerevisiae deletion strains, strain wtn01, hits give low values 1.01 | S. cerevisiae strains, strain wild type, hits give low values 1.01
